Compound activity from PubChem BioAssay.
Only some compounds are listed: those with a hit (about 8.9% of all), similar ones and a draw of the others.
D3 antag: qHTS of D3 Dopamine Receptor Antagonist: qHTS; AID 652054, 2013; max response, negative = inhibition, %; D(3) dopamine receptor (Homo sapiens), P35462; D3R cells, DiscoveRx beta-arrestin luminescence, antagonist mode; active compounds read low; hit rate 2.5% among 360,000; in the data active means max response below about -50%; inconclusive means no clear call, values can overlap the other calls
Target sequence (P35462 whole entry, looked up): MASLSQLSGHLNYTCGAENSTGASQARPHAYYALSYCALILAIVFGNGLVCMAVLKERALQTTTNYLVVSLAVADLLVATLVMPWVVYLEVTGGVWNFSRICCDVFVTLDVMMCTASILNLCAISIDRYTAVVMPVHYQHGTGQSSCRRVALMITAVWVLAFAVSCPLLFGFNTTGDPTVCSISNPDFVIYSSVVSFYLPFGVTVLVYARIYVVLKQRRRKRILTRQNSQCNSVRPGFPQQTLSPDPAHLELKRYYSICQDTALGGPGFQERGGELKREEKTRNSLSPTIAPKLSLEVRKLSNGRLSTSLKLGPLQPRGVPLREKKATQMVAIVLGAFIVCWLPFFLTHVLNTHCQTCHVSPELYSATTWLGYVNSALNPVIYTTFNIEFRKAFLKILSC
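Cells expressing the human receptor were seeded at 1500 cells/well, incubated overnight at 37 degrees C in 5% CO2, then exposed to library compounds with dopamine controls for 90 minutes at 37 degrees C before luminescent detection.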
SW480 rereplic: A quantitative high throughput screen for small molecules that induce DNA re-replication in SW480 colon adenocarcinoma cells | SW480 DNA re-replication, Hoechst DNA content imaging, 48 h | Potency, µM (highest dose often 46.1 µM), hits mostly activators | hit rate 1.8% among 340,000 | AID 624297, 2012; further: nearly all actives have a fitted effect of over 55% in size
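Hoechst fluorescence of nuclei (405 nm excitation, 500-530 nm emission) measured by plate-scanning imager after 48 hr compound exposure at 37 C; re-replication scored as increased number of nuclei with elevated intensity.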
DRD3 agonist: qHTS of D3 Dopamine Receptor Agonist: qHTS; D3R DiscoveRx beta-arrestin cells, luminescence, 90 min; hit rate 0.58% among 410,000; AID 652048, 2013; D(3) dopamine receptor (Homo sapiens), P35462; max activation, %; in the data active means max activation above about 30%
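Agonist mode: compounds and dopamine controls were applied to plated cells for 90 min at 37 degrees C after an overnight attachment at 1500 cells/well. Luminescent read-out followed 30 - 60 minutes at room temperature with DiscoveRx detection reagent.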
KB-V1 cytotox: qHTS assay for MDR1-selective chemotherapeutics: Primary screen using the drug-selected MDR subline cells KB-V1; KB-V1 MDR cells viability, CellTiter-Glo, 72 h; Potency, µM (titrated, usually from 46.1 µM), usual class: cytotoxic; hit rate 3.4% among 400,000; AID 1347076, 2019; further: nearly all actives have a fitted effect of over 60% in size
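Drug-selected KB-V1 cells, grown in DMEM lacking phenol red with 10% FBS, receive compound titrations; after three days at 37 degrees C, surviving cell ATP is quantified by CellTiter-Glo luminescence and responses normalized and curve-fitted.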
MCF10A rerep: A quantitative high throughput screen for small molecules that induce DNA re-replication in MCF 10a normal breast cells; MCF 10A DNA re-replication, Hoechst nuclear intensity, 48 h; Potency, µM (series often up to 46.1 µM), actives largely listed as activators; hit rate 2.9% among 350,000; AID 624296, 2012; further: nearly all actives have a fitted effect of over 50% in size
KB-3-1 cytotox: qHTS assay for MDR1-selective chemotherapeutics: Primary screen using the parental adenocarcinoma cell KB-3-1. Potency, µM (top dose mostly 46.1 µM), actives largely listed as cytotoxic. hit rate 1.4% among 400,000. KB-3-1 viability, CellTiter-Glo ATP luminescence, 72 h; further: nearly all actives have a fitted effect of over 60% in size
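72 h, 37 °C compound treatment of KB-3-1 parental cells; CellTiter-Glo added, 10 min, luminescence read. Data corrected against DMSO-only plates and normalized before curve fitting.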
Numbers stand for hits; . = inactive; ? = inconclusive; / = not tested or not shown; [ ] = another dose, or the depositor's remark. Unless noted, the call rests on the fitted dose curve; in most records, active means well fitted curve in the direction sought with a large enough effect; inconclusive means small, poorly fitted or top-dose-only effect, or another doubt; inactive means no such curve, though single readings can be large; an effect the other way counts as inactive or inconclusive.

SMILES | D3 antag | SW480 rereplic | DRD3 agonist | KB-V1 cytotox | MCF10A rerep | KB-3-1 cytotox
COc1cc(-c2nc(S(=O)(=O)c3ccc(Cl)cc3)c(N3CCOCC3)o2)cc(OC)c1OC | . | . | . | 0.52µM | . | .
CCN(CC)C(=O)c1sc2c(c1C)c(=O)n(-c1ccccc1)c(=O)n2CC(=O)Nc1ccc(C)cc1C | / | / | . | . | / | .
COc1ccc(CCN(C)c2ncnc3sccc23)cc1OC | . | ? | . | . | 0.82µM | .
Cc1ccc(N(Cc2cc3ccccc3[nH]c2=O)C(=O)c2cccc(Cl)c2)cc1 | / | / | . | . | / | .
COc1ccccc1/C=C/C(C)=O | . | . | . | . | . | .
O=C(N/C(=C\c1cccc([N+](=O)[O-])c1)C(=O)N(CCO)CCO)c1ccco1 | . | . | . | . | . | .
CCN(CC)c1ccc(C(=O)NCc2ccc3c(c2)CCN3C(=O)c2ccc(F)cc2)cc1 | / | / | . | ? | / | 15µM
CCCCN(CC)CCCNC(=O)c1cc2cc3ccc(OC)cc3nc2o1 | -72 | . | . | . | . | .
CC(=O)c1cccc(NS(=O)(=O)c2ccc3c(c2)oc(=O)n3C)c1 | . | . | . | 16.4µM | . | ?
Cc1ccnc(SCCn2c(N3CCOCC3)nc3c2c(=O)[nH]c(=O)n3C)n1 | . | . | . | . | . | .
Cc1ccc2c(c1)N(C(=O)Nc1cccc3c1CCCC3)CC(C)O2 (stereo not drawn) | / | / | . | / | / | /
Cc1cc(C(=O)NNc2ccc(F)cc2)no1 | . | . | . | . | 13µM | ?
COc1ccc(/C=C2\CCC(C3CCCC3)C2=O)cc1 (stereo not drawn) | . | . | . | . | . | .
Cc1noc(C)c1CSCC(=O)Oc1ccc(N(C)S(=O)(=O)c2ccccc2)cc1 | . | . | . | . | . | .
C=C1C=C(C(F)F)n2ncc(C(=O)NCc3ccc(OC)cc3)c2N1 | / | / | / | . | / | .
COc1cccc2sc(Nc3nnc(-c4ccccc4Cl)o3)nc12 | . | 2.59µM | . | . | ? | ?
Cc1ccc2c(c1)c1c(c(=O)n(-c3ccccc3)c(=O)n1CC(=O)N1CCCC1)n2C | / | / | . | / | / | /
COc1ccc(NC(=O)C2CCN(S(=O)(=O)c3c(C)noc3C)CC2)cc1 | . | . | . | . | . | .
O=C(c1ccccc1)c1c2c(cc3sc4ccccc4[n+]13)-c1cccc3cccc-2c13 | . | . | . | ? | ? | 20.6µM
O=C(CSc1nc2c([nH]c3ccccc32)c(=O)n1-c1ccc(F)cc1)N1CCc2ccccc21 | / | / | . | . | / | .
CCOc1ccc(NC(=O)c2cccc(OC(=S)N3CCC(C)CC3)c2)cc1 | . | . | . | 18µM | . | .
C[C@]12CC[C@H]3c4ccc(O)cc4CC[C@@H]3[C@H]1CC[C@@H]2OP(=O)(O)O | / | . | / | / | . | /
C/C=C/c1ccc(O)c(OC)c1 | . | . | . | . | . | .
CO/N=C/C(=N\Nc1ccc(OC)cc1)C(=O)c1ccc(OC)cc1 | . | ? | . | 12µM | . | ?
Cc1ccc(NC(=O)c2ccncc2)cc1S(=O)(=O)N(C)C | . | . | . | . | . | .
SMILES | D3 antag | SW480 rereplic | DRD3 agonist | KB-V1 cytotox | MCF10A rerep | KB-3-1 cytotox
COc1ccc2cc(C3CC(c4ccco4)=NN3S(=O)(=O)c3ccccc3)c(Cl)nc2c1 (stereo not drawn) | . | . | . | 15µM | . | .
Cc1cccc(NC(=O)c2oc3ccc(S(=O)(=O)N4CCCCC4)cc3c2C)c1C | / | / | . | . | / | .
CN1C(=O)/C(=C\c2ccccc2F)Sc2ccc(C(=O)NC3CCN(Cc4ccccc4)CC3)cc21 | ? | 21µM | . | . | ? | ?
COCCNC(=O)c1c(-c2ccccc2)c(-c2ccccc2)nn(C)c1=O | / | / | . | / | / | /
COc1ccc(-n2ccnc2SCC(=O)Nc2nnc(C)s2)cc1 | / | / | . | / | / | /
CCN(CC)C(=O)c1nc[nH]c1C(=O)N1CCC(C)CC1 | . | . | . | . | . | .
CCOC(=O)c1c(C)c(C(=O)OCC)n(C)c1C | . | . | . | . | . | .
COc1ccc(C2=Nn3c(nnc3-c3ccccc3OC)SC2)cc1OCC1CC1 | / | 2.31µM | / | . | ? | ?
Cc1ccc(NC(=O)CN(C)C(=O)CSc2ccc3c(c2)OCCO3)cc1 | . | . | . | . | . | .
COc1ccc(-n2c(Cc3cccn3C)nnc2SCC(=O)Nc2ccc(C)cc2)cc1 | . | . | . | . | . | .
CCCCN(CCCC)CC(O)c1cc(Cl)cc2c1-c1ccc(Cl)cc1/C2=C/c1ccc(Cl)cc1 (stereo not drawn) | / | ? | . | / | . | /
CCOc1ccc(NC(=O)NCCCn2c(C)nc3cc(C)c(C)cc32)cc1 | . | . | . | 23µM | . | .
O=C(CCCCCn1c(=O)[nH]c2ccccc2c1=O)N1CCN(c2ccc(Cl)cc2)CC1 | / | / | . | . | / | .
CN(C)CCCN(C(=O)CCc1ccccc1)c1nc2ccc(Br)cc2s1 | ? | . | . | 23µM | ? | ?
Cc1cccc(C)c1-n1nnnc1C1(C)CCC(=O)N1Cc1cccc(C(F)(F)F)c1 (stereo not drawn) | ? | / | . | ? | / | ?
CCCN(CCC)C(=O)CSc1nc2n[nH]c(C)c2c(=N)n1-c1ccc(OCC)cc1 | -50.3 | . | . | ? | ? | ?
Cc1ccc(C(=O)OCn2ncc(Cl)c(Cl)c2=O)cc1 | -50.7 | ? | . | ? | 3.66µM | 4.61µM
COc1ccc(CNC(=O)C2CCCN2C(=O)Nc2cccc(Cl)c2)cc1 (stereo not drawn) | . | / | . | . | / | .
COc1c(Br)cc(Br)cc1/C=N/NC(=O)c1ccncc1 | -79.9 | . | . | . | . | .
Cc1ccccc1CN1CC2=C(CCN(Cc3ccccc3)C2=O)N2CCN=C12 | -81 | / | . | . | / | ?
COc1ccc(C(=O)NCCc2cc3ccc(C)c(C)c3[nH]c2=O)cc1OC | . | . | . | . | . | .
O=C(Nc1ccccc1[N+](=O)[O-])c1csnn1 | / | / | . | . | / | .
CCCCN(C(=O)c1ccccc1Cl)C(CC(C)C)c1nc2ccccc2[nH]1 (stereo not drawn) | . | / | 48 | . | / | .
CC(=O)N1c2c(cc(Br)cc2S(=O)(=O)N2CCN(c3cccc(Cl)c3)CC2)CC1C (stereo not drawn) | / | / | . | . | / | .
